Assay outcomes deposited in PubChem by National Center for Advancing Translational Sciences (NCATS).
Only some compounds are listed: those with a hit (about 2.3% of all), similar ones and a draw of the others.
POLB inh: inhibitors of human DNA polymerase beta. P06746. Pol beta primer extension/strand displacement, fluorescence kinetic. Potency, µM (series often up to 114 µM), most hits filed as inhibitors. actives 1.3% (n = 340,000). AID 485314
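Human Pol beta at 10 nM; strand-displacement substrate 50 nM final. Compound exposure 15 min at room temperature before start, reaction 10 min at room temperature.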
POLI inh: blocks human DNA polymerase iota activity; Pol iota fluorescent replication assay, 10 min; actives 1% (n = 390,000); Q9UNA4; Potency, µM (highest dose often 115 µM), usual class: inhibitors
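Fluorescent replication assay read twice, at 0 min and 10 min after adding 50 nM (final) substrate. Enzyme (10 nM) and compounds were first incubated 15 min at room temperature; enzyme-free buffer wells were negative controls.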
POLK inh: blocks human DNA polymerase kappa activity | purified Pol kappa, fluorescent DNA synthesis assay, 10 min | Potency, µM (highest dose often 107 µM), most hits filed as inhibitors | actives 0.53% (n = 400,000)
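Pol kappa 10 nM + cpd, 15 min RT; start w/ substrate 50 nM final; fluorescence kinetic read, 0 and 10 min. Neg ctrl: buffer, no enzyme.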
WRN inhibitor: inhibitors of human WRN helicase. Potency, µM (series often up to 114 µM), hits mostly inhibitors. Q14191. actives 0.46% (n = 360,000). WRN helicase unwinding, fluorescent forked duplex, kinetic; note: nearly all actives have a fitted effect of over 55% in size
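Enzyme (20 nM final) and test compound sit together 15 min at room temperature before substrate addition. Substrate is a single-forked duplex oligonucleotide (100 nM) labelled with fluorophore and quencher, with 2 mM ATP; helicase unwinding raises red fluorescence, read kinetically.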
Pol eta inh: DNA polymerase eta (human) inhibition; Q9Y253; recombinant Pol eta, fluorescent DNA replication assay; Potency, µM (series often up to 114 µM), actives largely listed as inhibitors; actives 1.2% (n = 390,000); AID 588591
Target sequence (Q9Y253 whole entry, looked up): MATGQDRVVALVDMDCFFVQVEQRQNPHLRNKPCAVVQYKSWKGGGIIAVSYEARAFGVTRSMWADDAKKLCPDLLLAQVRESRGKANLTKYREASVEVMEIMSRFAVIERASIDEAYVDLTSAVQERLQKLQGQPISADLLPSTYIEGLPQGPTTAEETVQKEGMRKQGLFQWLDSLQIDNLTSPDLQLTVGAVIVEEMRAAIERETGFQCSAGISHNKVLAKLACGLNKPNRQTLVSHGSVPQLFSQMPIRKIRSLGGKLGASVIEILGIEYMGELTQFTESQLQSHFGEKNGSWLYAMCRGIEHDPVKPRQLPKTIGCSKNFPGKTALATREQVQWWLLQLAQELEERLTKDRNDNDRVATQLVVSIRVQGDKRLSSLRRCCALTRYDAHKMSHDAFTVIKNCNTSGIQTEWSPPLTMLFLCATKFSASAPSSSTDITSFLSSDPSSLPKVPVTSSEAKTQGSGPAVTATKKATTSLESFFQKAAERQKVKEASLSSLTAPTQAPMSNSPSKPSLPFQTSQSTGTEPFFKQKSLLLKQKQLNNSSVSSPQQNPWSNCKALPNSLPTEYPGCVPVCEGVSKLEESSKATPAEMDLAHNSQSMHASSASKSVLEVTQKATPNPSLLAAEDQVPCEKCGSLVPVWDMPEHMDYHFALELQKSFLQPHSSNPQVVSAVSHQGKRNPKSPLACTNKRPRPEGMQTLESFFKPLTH
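Pol eta (10 nM) was preincubated with compounds for 15 min at room temperature, after which fluorescent replication substrate (50 nM final) was added to start the reaction. Fluorescence was read kinetically at 0 and 10 min.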
Each line names hits and unclear results; the compound was inactive in the other large screens. Calls come from the whole dose curve; as a rule, active = well fitted curve in the direction sought with a large enough effect; inconclusive = small, poorly fitted or top-dose-only effect, or another doubt; inactive = no such curve, though single readings can be large; an effect the other way counts as inactive or inconclusive.

CN(C)c1ccc(N=Nc2ccnc3ccccc23)cc1	none (no result: POLB inh, WRN inhibitor, Pol eta inh)
CCc1nn2c(=O)cc(COc3ccc(NC(=O)c4ccco4)cc3)nc2s1	POLI inh 71µM
O=C(Nc1ccc(Cl)cc1Cl)c1cnn2c1NC(=C1CC1)C=C2C(F)F	none (no result: POLB inh, WRN inhibitor, Pol eta inh)
Cc1ccc(S(=O)(=O)c2c(C)cc(C)nc2Cl)c(C)c1	none
Nc1nc2ncn(COCCO)c2c(=O)[nH]1	none (no result: POLB inh, WRN inhibitor, Pol eta inh)
CC1=C(C(=O)Nc2ccccc2C)C(c2cccs2)n2nc(SCc3ccccc3)nc2N1 (stereo unspecified)	none (no result: WRN inhibitor)
CCn1cc(S(=O)(=O)c2ccc(C)cc2C)c(=O)c2cc(F)c(N3CCCC3)cc21	none (no result: WRN inhibitor)
Fc1ccc(Nc2nc(NCc3ccco3)nc3nccnc23)cc1	none (no result: POLB inh, WRN inhibitor, Pol eta inh)
Cc1cc(/C=C2/C(=N)N3C(c4ccccc4)=CSC3=NC2=O)c(C)n1-c1ccc(Cl)cc1	none (no result: POLB inh)
COc1cc2c(NC3CCN(C)CC3)nc(N3CCCN(C)CC3)nc2cc1OCCCN1CCOCC1	none (no result: POLB inh, WRN inhibitor, Pol eta inh)
Cc1c(C(=O)OCc2ccccc2)[nH]c2c1C(=O)CC(c1ccco1)C2 (stereo unspecified)	POLB inh 11µM, POLK inh inconclusive, WRN inhibitor 50µM, Pol eta inh 22µM
CCOc1ccc(-n2ccnc2SCC(=O)Nc2nc3ccc(C)cc3s2)cc1	POLB inh 25µM, Pol eta inh 89µM (no result: WRN inhibitor)
COC(=O)CC1=NN(c2ccccc2)C(=O)/C1=C\c1ccc(OC)cc1	WRN inhibitor 50.1µM
CC(=C\c1ccco1)/C=C1/SC(=S)N(CC(=O)O)C1=O	POLB inh 20µM, POLI inh inconclusive, POLK inh inconclusive, Pol eta inh 39.8µM
O=C(Nc1cccc(F)c1)c1ccc2c(c1)OCO2	none
Cc1ccc(C(=O)Nc2cccc(C(=O)O)c2)cc1	none
O=C(CN1C(=O)NC2(CCCCC2)C1=O)Nc1ccccc1Cl	POLI inh 89µM
CCC(C)C(NC(=O)OC(C)(C)C)C(=O)NC1COC2CC(n3ccc(NC(C)=O)nc3=O)OC12 (stereo unspecified)	none (no result: POLB inh, WRN inhibitor, Pol eta inh)
CCc1ccccc1NC(=O)CCS(=O)(=O)c1ccc(Br)cc1	POLB inh 35.5µM
c1ccc(-c2ccccc2OCCOCCN2CCOCC2)cc1	POLB inh 50µM
COc1ccc([N+](=O)[O-])cc1NC(=O)CCS(=O)(=O)c1ccc(Br)cc1	POLB inh 15.8µM, POLK inh inconclusive, Pol eta inh 50.1µM
Cc1cc(O)ccc1C1(c2ccc(O)cc2C)OC(=O)c2ccccc21	POLB inh inconclusive, Pol eta inh inconclusive
O=C(O)C1Cc2ccccc2CN1S(=O)(=O)c1ccc(Cl)cc1 (stereo unspecified)	POLB inh inconclusive, Pol eta inh inconclusive
O=C1CCCc2cc(S(=O)(=O)N3CCCC(C(=O)Nc4ccc(F)c(Cl)c4)C3)ccc2N1 (stereo unspecified)	none (no result: WRN inhibitor)
O=C(O)c1ccccc1NS(=O)(=O)c1cccc(-n2sc3ccccc3c2=O)c1	POLB inh inconclusive, POLI inh 25µM, WRN inhibitor 11µM, Pol eta inh 50µM
Cc1ccc(NC(=O)C(=O)Nc2ccc(C)cn2)nc1	none
CN(C)c1ccc(/C=C/c2ccnc3ccccc23)cc1Cl	none (no result: POLB inh, WRN inhibitor, Pol eta inh)
C[C@H](CN1c2ccccc2Sc2cccnc21)N(C)C	none (no result: POLB inh, POLI inh, WRN inhibitor, Pol eta inh)
Cc1ccc(-n2c(O)c(/C=N/c3ncn[nH]3)c3ccccc3c2=O)cc1	POLB inh 12.6µM, WRN inhibitor inconclusive
O=c1ccc2c(OCCCCOc3ccccc3)c3ccoc3cc2o1	none (no result: POLB inh, POLI inh, WRN inhibitor, Pol eta inh)
Cc1c(C(=O)OCCOC(C)C)[nH]c2c1C(=O)CC(c1ccco1)C2 (stereo unspecified)	POLB inh 20µM, POLI inh inconclusive, POLK inh 79µM, WRN inhibitor inconclusive, Pol eta inh 25µM
N#Cc1nc(-c2ccc(OCc3ccccc3Cl)cc2)oc1N1CCCCCC1	none (no result: POLB inh, WRN inhibitor, Pol eta inh)
CCN(CC)C(=O)CC(c1ccc2c(c1)OCO2)c1c(OC)cc(OC)c2ccc(=O)oc12 (stereo unspecified)	POLB inh 50.1µM, POLI inh 89.1µM, POLK inh 79.4µM, Pol eta inh 35.5µM
Cc1cc(-c2nn3c(-c4ccccc4)nnc3s2)c2ccccc2n1	POLB inh inconclusive, POLI inh 79.4µM
O=C(CCC(=O)c1cccs1)Nc1ccc(N2CCCCC2)cc1	POLB inh inconclusive, POLI inh inconclusive, POLK inh inconclusive, Pol eta inh 89.1µM
O=C(NCCCO)Nc1ccc2nc(-c3ccco3)c(-c3ccco3)nc2c1	POLB inh 1.8µM (no result: POLI inh, POLK inh, WRN inhibitor, Pol eta inh)
O=C(Cn1ncc(Cl)c(Cl)c1=O)NC1CCS(=O)(=O)C1 (stereo unspecified)	POLB inh inconclusive, POLI inh 14µM, POLK inh inconclusive, Pol eta inh inconclusive
COc1ccc(N(CC(=O)Nc2ccc(C)cc2)S(=O)(=O)c2c(C)noc2C)cc1	none
Cc1ccc(C)c(N2CCN(C(c3ccc(F)cc3)c3nnc(-c4ccccc4)o3)CC2)c1 (stereo unspecified)	POLI inh 89.1µM, POLK inh inconclusive (no result: WRN inhibitor)
Cc1ccnc2ccc(F)cc12	none (no result: POLB inh, WRN inhibitor, Pol eta inh)
O=C(CCS(=O)(=O)c1ccc(Br)cc1)NC1CCCC1	POLB inh 22.4µM, POLK inh inconclusive, Pol eta inh inconclusive
O=C1OC2(c3cc(I)c(O)c(I)c3Oc3c2cc(I)c(O)c3I)c2c(Cl)c(Cl)c(Cl)c(Cl)c21	POLK inh 7.5µM (no result: POLB inh, POLI inh, WRN inhibitor, Pol eta inh)
Cc1cc(O)c(C=O)c2c1C(=O)Oc1c(C)c(O)c3c(c1O2)C(O)OC3=O (stereo unspecified)	POLK inh 10µM (no result: POLB inh, POLI inh, WRN inhibitor, Pol eta inh)
CC(=O)Nc1cc(O)c2nonc2c1O	none (no result: POLB inh, WRN inhibitor, Pol eta inh)
COc1ccc(NC(=O)CN(C)CC(=O)Nc2cccc(F)c2)cc1S(=O)(=O)N1CCCCC1	WRN inhibitor 50.1µM (no result: POLB inh)
Cc1cc(/C=C(/C#N)c2nc3ccccc3[nH]2)c(C)n1-c1cccc([N+](=O)[O-])c1	none
NC(=O)C(CC(=O)O)NC(=O)[C@@H]1CCCNc2c(I)cc([N+](=O)[O-])cc2C(=O)N[C@@H](CO)C(=O)N[C@@H](Cc2ccc(O)cc2)C(=O)N1 (stereo partly specified)	POLI inh inconclusive, POLK inh 50.1µM, WRN inhibitor inconclusive, Pol eta inh 15.8µM
COc1ccc(CNC(=O)CCc2c(C)c3cc4c(C)c(C)oc4cc3oc2=O)cc1	POLB inh 22µM (no result: WRN inhibitor)
Cc1ccc(C(=O)Nc2nnc(SCc3cc(=O)c4c(C)ccc(C)c4[nH]3)s2)cc1	POLB inh 50.1µM, POLI inh inconclusive (no result: WRN inhibitor)
COc1cc2c(C#N)c(N3CCN(c4ccccc4OC)CC3)nc(N)c2c(N)n1	none
N#C/C(=C/c1ccc(OCc2ccc(C(=O)O)cc2)cc1)C(=O)Nc1ccccc1	Pol eta inh inconclusive
CC(C)(C)n1ncc2c(=O)n(Cc3ccc(F)cc3)cnc21	none (no result: POLB inh, WRN inhibitor, Pol eta inh)
